The structures appear in SMILES notation. About 79,000 compounds went through this panel and 15% of them were active in at least one assay; those are over-represented in the sample as a whole. Unmarked numbers belong to inactive results. Active and inactive are the calls of the source. Rule as the data show it: active = growth inhibition above about 70%; inactive = the rest. *1 amine or outer side, *2 acyl side, *3 side chain or, on linkers, in order; H or OH if unused. Where a SMILES comes first, the peptide text is derived from it. Bridges are numbered along the chain shown (N, C = ends). Roman numbers before positions name the chains, in order. [ ]: non-standard residue; d: D form. The star is where a group is joined. Actinocin(9to1) = Cc1c2oc3c(C)ccc(C(=O)[*:1])c3nc-2c(C(=O)[*:2])c(N)c1=O; NMeV = CN[CH](C(=O)O)C(C)C; Pip = O=C(O)[CH]1CCCCN1; Cbz = O=C(OCc1ccccc1)*; Boc = CC(C)(C)OC(=O)*; OSu = O=C1CCC(=O)N1O*; Bn = c1ccc(C*)cc1; Sar = CNCC(=O)O

The nature of experiment [1]: NCI Yeast Anticancer Drug Screen. Data for the rad50 strain (AID 155).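 Also: 0% = growth of vehicle-only cultures of the same strain.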 The note with it: S. cerevisiae rad50 strain growth inhibition, active compounds read high. The procedure, abridged:
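Compounds were tested on a yeast strain with an engineered DNA damage repair alteration; the reported value is growth inhibition normalised to vehicle treatment.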

The nature of experiment [2]: NCI Yeast Anticancer Drug Screen. Data for the mec2-1 strain (AID 157). The note with it: S. cerevisiae mec2-1 strain, active compounds read high. A digest of the protocol: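 Yeast mec2-1 mutant treated with compound. Readout: growth inhibition vs vehicle controls.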
Experiment [3] in a line: NCI Yeast Anticancer Drug Screen. Data for the sgs1 mgt1 strain (AID 161).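 Also: 0% = growth of cultures given vehicle only.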 The note with it: S. cerevisiae sgs1 mgt1 strain, active compounds read high. A digest of the protocol: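 Read-out: growth inhibition vs vehicle controls. Cells: mutant yeast strain deficient in DNA damage repair.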
Experiment [4] can be described thus: NCI Yeast Anticancer Drug Screen. Data for the cln2 rad14 strain (AID 165).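 Also: 0% = growth equal to vehicle treated cultures.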 The note with it: S. cerevisiae cln2 rad14 strain, active compounds read high. A digest of the protocol: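 cln2 rad14 yeast strain; compound exposure; growth inhibition read vs vehicle controls.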
Experiment [5] is described as follows: NCI Yeast Anticancer Drug Screen. Data for the bub3 strain (AID 167). The note with it: S. cerevisiae bub3 mutant strain, active compounds read high. The procedure, abridged:
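Growth of a checkpoint-deficient yeast mutant is measured after compound exposure. Values represent inhibition relative to vehicle.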

A short description of experiment [6]: NCI Yeast Anticancer Drug Screen. Data for the mlh1 rad18 strain (AID 175). The note with it: S. cerevisiae mlh1 rad18 strain growth inhibition, active compounds read high. A digest of the protocol: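 Yeast w/ defined DNA-repair lesions; compound exposure; growth vs vehicle controls → % inhibition.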
[7] abbreviates: at 5.0 µM (retest, dose inferred, filed as 0.5).
Where [8] appears, read: at 50.0 µM (retest, dose inferred, filed as 5.0).

`CC(C)CCCC(O)CNCc1ccccc1` (configuration not stated): the growth inhibition in experiment [1] (setting [7]) was 9%; in experiment [1] (setting [8]) it was 27%; in experiment [1] (at 50.0 µM) it was -1.95%; in experiment [2] (setting [7]), 17%; in experiment [2] (setting [8]), 38%; in experiment [2] (at 50.0 µM) it was 11.4%. Besides, the growth inhibition in experiment [3] (setting [7]) is 13%; in experiment [3] (setting [8]), -11%; in experiment [3] (at 50.0 µM) it was 28.2%; in experiment [4] (setting [7]) it was 13%; in experiment [4] (setting [8]), 36%; in experiment [4] (at 50.0 µM), -18.9%. Further, the growth inhibition in experiment [5] (setting [7]) was 5%; in experiment [5] (setting [8]) it was 44%; in experiment [5] (at 50.0 µM) it was 82% (active); in experiment [6] (setting [7]) it was 7%; in experiment [6] (setting [8]), 15%; in experiment [6] (at 50.0 µM), 10.2%.

In the case of `CC(C)(C)OC(=O)NC(Cc1ccc(OCc2ccccc2)cc1)C(=O)NC(CCCCNC(=O)OCc1ccccc1)C(=O)ON1C(=O)CCC1=O` (configuration not stated) (Boc-Tyr(Bn)-Lys(Cbz)-OSu; configuration not given here), the growth inhibition was 47% in experiment [1] (setting [7]); 73% (active) in experiment [1] (setting [8]); 64.2% in experiment [1] (at 50.0 µM); 31% in experiment [2] (setting [7]); 66% in experiment [2] (setting [8]); 48.5% in experiment [2] (at 50.0 µM). For the same molecule, the growth inhibition in experiment [3] (setting [7]) is 40%; in experiment [3] (setting [8]), 64%; in experiment [3] (at 50.0 µM) it was 38.9%; in experiment [4] (setting [7]) it was 31%; in experiment [4] (setting [8]) it was 50%; in experiment [4] (at 50.0 µM), 55.5%. Further, the growth inhibition in experiment [5] (setting [7]) was 37%; in experiment [5] (setting [8]) it was 70% (active); in experiment [5] (at 50.0 µM) it was 62.5%; in experiment [6] (setting [7]) it was 51%; in experiment [6] (setting [8]) it was 83% (active); in experiment [6] (at 50.0 µM), 57%.

Take `C=C(C)CCC(=C)C`: the growth inhibition in experiment [1] (setting [7]) is 22%; in experiment [1] (setting [8]), 91% (active); in experiment [1] (at 50.0 µM) it was 48.7%; in experiment [2] (setting [7]), 3%; in experiment [2] (setting [8]) it was 47%; in experiment [2] (at 50.0 µM) it was 14.1%. Further, the growth inhibition is 11% in experiment [3] (setting [7]); 63% in experiment [3] (setting [8]); 42.4% in experiment [3] (at 50.0 µM); -4% in experiment [4] (setting [7]); 26% in experiment [4] (setting [8]); 29.8% in experiment [4] (at 50.0 µM). Also, the growth inhibition is -2% in experiment [5] (setting [7]); 2% in experiment [5] (setting [8]); -35.2% in experiment [5] (at 50.0 µM); 16% in experiment [6] (setting [7]); 64% in experiment [6] (setting [8]); 42% in experiment [6] (at 50.0 µM).

As for `c1ccc(C2CC(c3ccc4ccccc4c3)=Nc3ccccc3S2)cc1` (configuration not stated), the growth inhibition was 0% in experiment [1] (setting [7]); 40% in experiment [1] (setting [8]); 76.8% (active) in experiment [1] (at 50.0 µM); -4% in experiment [2] (setting [7]); 72% (active) in experiment [2] (setting [8]); 50.6% in experiment [2] (at 50.0 µM). The growth inhibition was 8% in experiment [3] (setting [7]); 78% (active) in experiment [3] (setting [8]); 80.8% (active) in experiment [3] (at 50.0 µM); -11% in experiment [4] (setting [7]); 19% in experiment [4] (setting [8]); 69.5% in experiment [4] (at 50.0 µM). Further, the growth inhibition in experiment [5] (setting [7]) was 21%; in experiment [5] (setting [8]), 91% (active); in experiment [5] (at 50.0 µM) it was 96.5% (active); in experiment [6] (setting [7]) it was 3%; in experiment [6] (setting [8]), 76% (active); in experiment [6] (at 50.0 µM), 88.1% (active).

For `COc1cccc2c1C(=O)c1c(O)c3c(c(O)c1C2=O)CC(O)(C(C)=O)CC3OC1CC(NCC2(O)OCC(O)C2O)C(O)C(C)O1` (configuration not stated), the growth inhibition in experiment [1] (setting [7]) was 50%; in experiment [1] (setting [8]), 96% (active); in experiment [1] (at 50.0 µM) it was 88.8% (active); in experiment [2] (setting [7]) it was 34%; in experiment [2] (setting [8]) it was 98% (active); in experiment [2] (at 50.0 µM), 88.6% (active). Moreover, the growth inhibition in experiment [3] (setting [7]) is 33%; in experiment [3] (setting [8]), 98% (active); in experiment [3] (at 50.0 µM), 86.8% (active); in experiment [4] (setting [7]) it was 44%; in experiment [4] (setting [8]) it was 97% (active); in experiment [4] (at 50.0 µM), 87.4% (active). The growth inhibition in experiment [5] (setting [7]) was 34%; in experiment [5] (setting [8]), 98% (active); in experiment [5] (at 50.0 µM), 87.1% (active); in experiment [6] (setting [7]), 40%; in experiment [6] (setting [8]), 96% (active); in experiment [6] (at 50.0 µM), 91% (active).

Turning to `CCCCCCCCCC(C)CC(=O)NCCCN(C)CCCCN(C)C` (configuration not stated) (tested in a mixture with another compound), the growth inhibition is -24% in experiment [1] (setting [7]); 67% in experiment [1] (setting [8]); 88.8% (active) in experiment [1] (at 50.0 µM); 26% in experiment [2] (setting [7]); 68% in experiment [2] (setting [8]); 80.2% (active) in experiment [2] (at 50.0 µM). The growth inhibition is 35% in experiment [3] (setting [7]); 93% (active) in experiment [3] (setting [8]); 87% (active) in experiment [3] (at 50.0 µM); 28% in experiment [4] (setting [7]); 27% in experiment [4] (setting [8]); 62.1% in experiment [4] (at 50.0 µM). Also, the growth inhibition is -17% in experiment [5] (setting [7]); 86% (active) in experiment [5] (setting [8]); 90.2% (active) in experiment [5] (at 50.0 µM); 34% in experiment [6] (setting [7]); 76% (active) in experiment [6] (setting [8]); 82.3% (active) in experiment [6] (at 50.0 µM).

As to `CN(C)c1nc(=NCc2ccco2)ss1`, the growth inhibition in experiment [1] (setting [7]) is 12%; in experiment [1] (setting [8]), 51%; in experiment [1] (at 50.0 µM), 1.8%; in experiment [2] (setting [7]), 17%; in experiment [2] (setting [8]) it was 53%; in experiment [2] (at 50.0 µM), 2.3%. For the same molecule, the growth inhibition in experiment [3] (setting [7]) was 25%; in experiment [3] (setting [8]) it was 80% (active); in experiment [3] (at 50.0 µM), 17.9%; in experiment [4] (setting [7]) it was 13%; in experiment [4] (setting [8]), 32%; in experiment [4] (at 50.0 µM), 5.2%. For the same molecule, the growth inhibition in experiment [5] (setting [7]) was 32%; in experiment [5] (setting [8]) it was 76% (active); in experiment [5] (at 50.0 µM), -53%; in experiment [6] (setting [7]) it was 29%; in experiment [6] (setting [8]), 74% (active); in experiment [6] (at 50.0 µM), 9.8%.

`CC(=O)[O-].[Mn+3].[O-]c1ccc(Cl)cc1C=NCCN=Cc1cc(Cl)ccc1[O-]`: the growth inhibition was -2% in experiment [1] (setting [7]); 92% (active) in experiment [1] (setting [8]); 98.8% (active) in experiment [1] (at 50.0 µM); -3% in experiment [2] (setting [7]); 66% in experiment [2] (setting [8]); 98.5% (active) in experiment [2] (at 50.0 µM). In addition, the growth inhibition in experiment [3] (setting [7]) was 6%; in experiment [3] (setting [8]), 87% (active); in experiment [3] (at 50.0 µM) it was 98.6% (active); in experiment [4] (setting [7]), 8%; in experiment [4] (setting [8]), 89% (active); in experiment [4] (at 50.0 µM) it was 89.2% (active). Further, the growth inhibition in experiment [5] (setting [7]) was 16%; in experiment [5] (setting [8]) it was 98% (active); in experiment [5] (at 50.0 µM) it was 98.2% (active); in experiment [6] (setting [7]), -1%; in experiment [6] (setting [8]), 93% (active); in experiment [6] (at 50.0 µM), 98.6% (active).

Consider `Cc1c2oc3c(C)ccc(C(=O)NC4C(=O)NC(C(C)C)C(=O)N5CCCCC5C(=O)N(C)CC(=O)N(C)C(C(C)C)C(=O)OC4C)c3nc-2c(C(=O)NC2C(=O)NC(C(C)C)C(=O)N3CCCCC3C(=O)N(C)CC(=O)N(C)C(C(C)C)C(=O)OC2C)c(N)c1=O` (configuration not stated) (I: TV[Pip][Sar][NMeV] / II: TV[Pip][Sar][NMeV]; ester I:1-I:C, II:1-II:C; linker I:N-II:N via Actinocin(9to1); configuration not given here), for which the growth inhibition is -11% in experiment [1] (setting [7]); 91% (active) in experiment [1] (setting [8]); 69.4% in experiment [1] (at 50.0 µM); -22% in experiment [2] (setting [7]); 43% in experiment [2] (setting [8]); 48.3% in experiment [2] (at 50.0 µM). The growth inhibition in experiment [3] (setting [7]) was 7%; in experiment [3] (setting [8]), 28%; in experiment [3] (at 50.0 µM), 59.4%; in experiment [4] (setting [7]) it was 6%; in experiment [4] (setting [8]) it was 64%; in experiment [4] (at 50.0 µM), 29.3%. The growth inhibition in experiment [5] (setting [7]) was 0%; in experiment [5] (setting [8]), 80% (active); in experiment [5] (at 50.0 µM), 73.6% (active); in experiment [6] (setting [7]), 10%; in experiment [6] (setting [8]), 79% (active); in experiment [6] (at 50.0 µM) it was 45.6%.

Source of the values: PubChem BioAssay (NCI).
